Reference: PubChem BioAssay AID2401 (Southern Research Specialized Biocontainment Screening …, 2010)
About 530 (24%) of roughly 2,200 compounds were called active. Only a sample is shown. Potency and affinity values are given separately. A number with no mark means an inactive call.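 How the source made its calls: active means inhibition above a set limit at one or more concentrations of the dose series; inactive means inhibition under that limit at every dose.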

Test: S. Typhimurium nonspecific reporter signal inhibition – Salmonella Typhimurium, GFP fluorescence, counter-screen for PhoP regulon inhibitor project, dose response (AID 2401);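 further: S. typhimurium with Mg-insensitive nmpC-GFP reporter grown at 10 µM Mg2+; drop in reporter fluorescence reflects general culture growth inhibition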
Conditions: 4 h; series mostly up to 150 µM; inhibition: at the top concentration
In the case of `Cc1c(Cl)cccc1NC(=O)CSc1ncnc2c1cnn2CCc1ccccc1`, the “inhibition” value is reported as -13.4%.
In the case of `Cc1cccc(NC(=S)NC(NC(=O)c2ccco2)C(Cl)(Cl)Cl)c1` (stereo unspecified), the “inhibition” value is reported as -26.1%.
With `CN(C)CCOC(=O)Cc1ccc(Cl)cc1` the “inhibition” value was -18.6%.
With `O=C(CN1C(=O)c2ccccc2C1=O)N1CCN(c2ccccn2)CC1` the “inhibition” value was -25.8%.
In the case of `COC(=O)c1ccccc1Oc1cnc2ccccc2n1`, the “inhibition” value is reported as -28.7%.
With `Brc1ccc(NC2=Nc3ccccc3CC2)cc1` the “inhibition” value was -11.1%.
For `COc1ccc(N(CC(=O)Nc2ccccc2SC)S(C)(=O)=O)cc1OC`, the “inhibition” value was -12.1%.
For `Cc1ccccc1CS(=O)(=O)c1snnc1C`, the “inhibition” value was -13.8%.
With `CC(=O)Nc1ccc(NS(=O)(=O)c2ccc3c(c2)n(C)c(=O)n3C)cc1` the “inhibition” value was -23.9%.
With `CCOc1ccc(-c2nnc(SCc3nnc(-c4ccccc4)o3)n2-c2ccccc2F)cc1` the “inhibition” value was -8.6%.
In the case of `COc1ccc(/C=C/C(=O)NCCc2nc3ccccc3[nH]2)cc1`, the “inhibition” value is reported as 26.3%.
In the case of `CCOc1cc(/C=C2/NC(=O)N(CC(=O)Nc3cccc(C)c3)C2=O)ccc1OC`, the “inhibition” value is reported as -25.9%.
In the case of `O=C(c1cccnc1Nc1ccc2c(c1)CCC2)N1CCOCC1`, the “inhibition” value is reported as -20.1%.
For `Cc1cc(C)cc(NC(=O)CSc2nc3c(c(=O)[nH]2)CN(Cc2ccc(F)cc2)CC3)c1`, the “inhibition” value was -6.71%.
In the case of `O=C(c1cc2ncc(Br)cn2n1)N1CCOCC1`, the “inhibition” value is reported as -18.7%.
In the case of `O=[N+]([O-])c1ccccc1CNc1ccc(F)c(Cl)c1`, the “inhibition” value is reported as -24%.
For `Nc1nnc(SCCOc2ccc(Br)cc2)s1`, the “inhibition” value was -20%.
With `O=S(=O)(NCc1ccccc1)c1cccc(S(=O)(=O)N2CCOCC2)c1` the “inhibition” value was 11%.
For `COc1ccc(Cl)cc1Nc1nc(-c2sc(NC(=O)c3ccco3)nc2C)cs1`, the “inhibition” value was 20.6%.
With `O=C(/C=C/c1ccccc1)N1CCN(c2c(Cl)cccc2[N+](=O)[O-])CC1` the “inhibition” value was -29.2%.
In the case of `CCCCOC(=O)CCNc1n[nH]c(=O)[nH]c1=O`, the “inhibition” value is reported as 3.71%.
In the case of `CN1CCN(S(=O)(=O)c2ccc(N)cc2)CC1`, the “inhibition” value is reported as -16.2%.
In the case of `O=C(NCc1ccccn1)Nc1cccc(Cl)c1`, the “inhibition” value is reported as -24.5%.
For `Cn1c(N)c(C(=O)COC(=O)C2CCCCC2)c(=O)n(C)c1=O`, the “inhibition” value was -15.7%.
With `C#CCOc1ccc(Cl)cc1/C=N/O` the “inhibition” value was 13.5%.
With `CC(C)CNC(=O)c1ccc(COc2ccc(Cl)cc2Cl)o1` the “inhibition” value was -4.89%.
In the case of `CCCCN(C(=O)NC(=O)Nc1nc2ccc(OC)cc2s1)S(C)(=O)=O`, the “inhibition” value is reported as 14.3%.
For `Cc1ccc2nc(SCC(=O)c3c(C)[nH]c4ccccc34)[nH]c2c1`, the “inhibition” value was 30.9%.
With `CN(CCO)Cc1csc2ccc(Br)cc12` the “inhibition” value was -7.08%.
For `CCNC(=O)NC1(C(=O)Nc2ccc3c(c2)OCCO3)CCCCC1`, the “inhibition” value was -29.3%.
With `CC1=CC(C)(C)n2c(O)c(C3=NC(=S)NC3=O)c3cc(OC(=O)c4cccc5ccccc45)cc1c32` the “inhibition” value was -11.6%.
For `CCOC(=O)C1CCCN(S(=O)(=O)c2ccc(Br)c(OC)c2)C1` (stereo unspecified), the “inhibition” value was 0.83%.
For `O=C(CCc1ccccc1)Nc1nc2ccc(S(=O)(=O)N3CCOCC3)cc2s1`, the “inhibition” value was 25.6%.
With `O=C(c1ccc2nc(N3CCOCC3)sc2c1)N1CCC(Cc2ccccc2)CC1` the “inhibition” value was -16.1%.
With `CN1CCN(S(=O)(=O)c2ccc(-c3ccccc3)cc2)CC1` the “inhibition” value was -28.3%.
For `CCC1C2CN(C(C)=O)CC=C2C(C#N)=C(N)C1(C#N)C#N` (stereo unspecified), the “inhibition” value was 3.63%.
In the case of `Cc1cc(NCCN2CCOCC2)n2ncc(-c3ccccc3)c2n1`, the “inhibition” value is reported as -15.6%.
In the case of `CN(C)CCNc1nc(-c2ccccc2)nnc1C(F)(F)F`, the “inhibition” value is reported as -3.73%.
In the case of `Nc1c(-c2ccccc2Cl)cnn1-c1cccc([N+](=O)[O-])c1`, the “inhibition” value is reported as -8.16%.
For `N#Cc1ccc(C(c2nnnn2CCc2ccccc2)N2CCCCCC2)cc1` (stereo unspecified), the “inhibition” value was -1.07%.
For `NC(=O)c1ccccc1NC(=O)/C=C/C(=O)O`, the “inhibition” value was -8.68%.
In the case of `O=C(Cc1cccs1)Nc1nc2c(s1)CCCC2`, the “inhibition” value is reported as -24.8%.
In the case of `COc1ccc([N+](=O)[O-])cc1N(CC(O)Cn1nnc2ccccc21)S(=O)(=O)c1ccc(C)cc1` (stereo unspecified), the “inhibition” value is reported as -42.2%.
For `O=C(O)/C=C/C(=O)Nc1cccc(C(F)(F)F)c1`, the “inhibition” value was -19.4%.
In the case of `Cc1cccc(NC(=O)c2ccc(Cn3cc(C(F)(F)F)ccc3=O)cc2)c1`, the “inhibition” value is reported as 7.69%.
In the case of `NS(=O)(=O)c1ccc(Nc2nc(-c3ccc(O)cc3)cs2)cc1`, the “inhibition” value is reported as -18.4%.
For `COCc1cc(C)nc(N2CCc3ccccc32)c1C#N`, the “inhibition” value was -22.8%.
With `O=C(CSc1nnc(Cc2ccccc2)o1)NCCc1ccccc1` the “inhibition” value was -24.4%.
With `CCn1c(=N)n(CC(O)c2ccccc2)c2ccccc21` (stereo unspecified) the “inhibition” value was -16%.
For `Cc1ccccc1OCCCCCn1ccnc1`, the “inhibition” value was -17%.
For `COc1ccc(C(=O)NCCC2=CCCCC2)cc1OC`, the “inhibition” value was 5.91%.
With `C1=C(CCNc2ncnc3c2[nH]c2ccccc23)CCCC1` the “inhibition” value was 26.4%.
With `Cc1nc2ccccc2c(=O)n1/N=C/c1ccc(N(C)C)cc1` the “inhibition” value was -15.2%.
In the case of `COc1cccc(Nc2nc(-c3sc(NC(=O)c4ccco4)nc3C)cs2)c1`, the “inhibition” value is reported as 25.7%.
In the case of `O=C(NCCNS(=O)(=O)c1cccc(C(F)(F)F)c1)c1cc(OCC(F)(F)F)ccc1OCC(F)(F)F`, the “inhibition” value is reported as -2.55%.
With `CCOC(=O)C1CCCN(C(=O)Cc2ccc(Cl)cc2)C1` (stereo unspecified) the “inhibition” value was -20.2%.
For `NC(=NCc1ccc2c(c1)OCO2)NC(=O)c1ccccc1`, the “inhibition” value was 36.3%.
In the case of `COc1ccc(-c2nc3ncccc3n2O)cc1`, the “inhibition” value is reported as -18.4%.
In the case of `O=C(CSc1nccc(=O)[nH]1)N1c2ccccc2CCc2ccccc21`, the “inhibition” value is reported as 1.74%.
In the case of `O=C(CSC1CC(=O)N(CCc2ccccc2)C1=O)Nc1cccc(Cl)c1` (stereo unspecified), the “inhibition” value is reported as 9.92%.
For `COc1ccc(NC2=NC3(CCCCC3)N=C(N)N2)cc1`, the “inhibition” value was -8.53%.
In the case of `CC(C)c1ccc(NC(=O)Nc2cc3sccc3n2C)cc1`, the “inhibition” value is reported as 22.1%.
With `CCOC(=O)C1CCCN(C(=O)c2sc3nc(C)nc(N4CCOCC4)c3c2C)C1` (stereo unspecified) the “inhibition” value was -24.6%.
In the case of `CCn1c(Cc2ccccc2)nnc1SCC(=O)Nc1nc(C)c(C)s1`, the “inhibition” value is reported as -12.1%.
In the case of `OC1(c2cccc(C(F)(F)F)c2)CCN(c2ncnc3c2[nH]c2ccccc23)CC1`, the “inhibition” value is reported as 15.2%.
For `Cc1ccc(Oc2nnc(-c3ccccc3)c3ccccc23)cc1`, the “inhibition” value was 3.31%.
For `NC(=O)c1oc2ccccc2c1NC(=O)CN1CCCCC1`, the “inhibition” value was -2.53%.
With `O=C(CN1CCCc2ccccc21)N/N=C/c1c(O)ccc2ccccc12` the “inhibition” value was 38.1%.
With `Nc1ccc(S(=O)(=O)Nc2ccc(Cl)nn2)cc1` the “inhibition” value was 15.9%.
For `O=C(Nc1cccc(-c2cn3cccnc3n2)c1)c1ccco1`, the “inhibition” value was -21.2%.
In the case of `CCOCCCNC(=S)Nc1cc(C)cc(C)c1`, the “inhibition” value is reported as -3.38%.
For `O=C(CCNS(=O)(=O)c1cccc2nsnc12)Nc1ccc2c(c1)OCCO2`, the “inhibition” value was -13.2%.
In the case of `c1cncc(-c2nc(N3CCOCC3)c3ccccc3n2)c1`, the “inhibition” value is reported as -13.2%.
With `Cc1cc(C(C)c2ccccc2)c(O)c(CN2CCOCC2)c1C` (stereo unspecified) the “inhibition” value was 16.5%.
For `c1ccc(COc2cccc(CN3CCN(c4ccccn4)CC3)c2)cc1`, the “inhibition” value was -21.9%.
With `O=c1[nH]c(CN2CCCCC2)nc2ccccc12` the “inhibition” value was -18.8%.
